# Measurements taken from PubChem BioAssay AID2472 (National Center for Advancing Translational Sciences (NCATS), 2010).
# About 2,000 (0.69%) of roughly 290,000 compounds were called active. The entries come from a sample that favours actives as a whole. A number with no mark means an inactive call. Rule as the data show it: active = activity change below about -30%; inactive = the rest, inconclusive results apart.
# Assay: qHTS Assay for Inhibitors of Fructose-1,6-bisphosphate Aldolase from Giardia Lamblia: Coupling assay counterscreen
# Settings: coupling enzyme system counterscreen, AmpLite Red fluorescence; at 58.2 µM (top of the series)
# Text: MLPCN Grant: MH085699-01 Assay Provider: Osnat Herzberg, University of Maryland NCGC Assay Overview: The objective of this project is to obtain compounds that inhibit Giardia lamblia growth. G. lamblia is a human pathogen which afflicts impoverished nations; it is the most common cause of outbreaks of diarrhea in the United States. During the course of our study of potential drug targets in Giardia, we have identified the Class II (Zn2+ functions in electrophilic catalysis) fructose-1,6-bisphosphate aldolase (FBPA) as an excellent candidate for drug targeting. FBPA is a key glycolytic pathway enzyme, essential for G. lamblia survival. The human FBPA belongs to the Class I aldolases, which have a different substrate binding site structure and a radically different catalytic mechanism (employing a lysine-Schiff base intermediate). Therefore, affinity-based or mechanism-based inhibitors of the Giardia FBPA are expected not to interfere with the catalytic function of the human FBPA. A glyceraldehyde-3-phosphate dehydrogenase/triose phosphate isomerase/NAD/arsenate coupled assay was adapted to the 1536-well HTP format for use in the primary screen. This was done by coupling it to a diaphorase/resazurin/resorufin reaction that can be monitored by fluorescence (excitation, 544 nm; emission, 590 nm). Compounds identified in this screen will be further evaluated by coupling the […]/triose phosphate isomerase/NADH assay to a phenazine methosulfate/tetranitroblue tetrazolium color reaction. False positives due to the dehydrogenases and diaphorase inhibition will be eliminated, and selectivity assay will triage inhibitors of mammalian triose phosphate isomerase and the Class I FBPA. G. lamblia FBPA inhibitors identified by the in vitro analyses will be examined for growth inhibition of Giardia trophozoites, and for cytotoxicity in human cells. This assay specifically addresses whether activity observed in the primary screen (AID 2451) is related to inhibition of the coupling assay used, as opposed to inhibition of aldolase. Actives in this assay are considered inconclusive for activity against aldolase.
# NCGC Assay Protocol: Step,Parameter,Value,Description 1,Coupling enzyme reagent,2 uL,glyceraldehyde-3-phosphate 2,Compound,23 nL,3.68 nM-57.5 uM final concentration 3,Time,10 min,RT Incubation 4,Substrate/detection Reagent,2 uL,Substrate + enzyme coupling system + AmpLite Red kit 5,Time,20 min,RT Incubation 6,Detector,525 nm/598 nm (Fluorescence),ViewLux Fluorescence Read (Read 1) Notes: 1,Medium-binding black solid-bottom Kalypsys plates. FRD or Kalypsys dispenser. 2,Compound Library (10 mM ,1:5 dilution). Pin-transferred for a [final] range of 3.68 nM-57.5 uM. 3,RT incubation 4,FRD or Kalypsys dispenser, 2 uL of reaction mixture. Bottle kept at 4C and covered in foil to protect from light. 5,RT incubation 6,ViewLux Protocol 1194; Excitation filter wheel A (525/20 Pol; BODIPY TMR FP), Emission filter wheel B (598/25 S; BODIPY TMR FP S). Keywords: Fructose-bisphosphate aldolase, FBPA , Giardia lamblia , Giardia, HTS, Inhibitors
# % is scaled to controls: 0 for no effect and ±100 for the full control effect.
row,Structure (SMILES),"activity change, negative = inhibition"
1,CCC(C)NC(=O)c1c(N)n(/N=C/c2cccs2)c2nc3ccccc3nc12 (configuration not stated),5.17%
2,COc1ccc(-c2nc3c(c4c2C[C@H](c2ccccc2)OC4)CN(C(=O)c2ccco2)CC3)c(C)c1,-0.274%
3,COc1ccc(OC)c(C(c2nnnn2C(C)(C)C)N2CCc3ccccc3C2)c1 (configuration not stated),-0.0178%
4,Cc1cccc(NC(=S)NCc2ccc3[nH]c4c(c3c2)CCCC4)c1,-0.782%
5,COc1ccc(OC)c(-n2cc3c(=O)n(C)c(=O)n(C)c3c2)c1,-33.3% (active)
6,COc1ccc(N2CCN(C(=O)CCSCc3ccccc3F)CC2)cc1,2.76%
7,Clc1ccccc1-c1cc(NCCN2CCOCC2)ncn1,2.16%
8,COCCNC(=O)c1ccc(Cn2c(SCC(=O)NCC3CCCO3)nc3ccc(Br)cc3c2=O)cc1 (configuration not stated),0.29%
9,CCOc1ccc(N(C)Cc2cc(=O)oc3ccc(OC)cc23)cc1,-3.63%
10,CN(CCc1ccccn1)C(=O)c1ccc(OC2CCN(CCc3ccccc3)CC2)cc1,6.37%
11,COc1ccc(C2Nc3ccccc3C(=O)N2c2ccc(F)cc2)cc1Cn1nnc2ccccc21 (configuration not stated),2.84%
12,CCOC(=O)c1c(-c2ccc(C)cc2)csc1/N=C(\C)C1=C(O)c2ccccc2C1=O,3.5%
13,CC(C)Cn1c(N)c(C(=O)NCc2cccs2)c2nc3ccccc3nc21,-45.5% (active)
14,Cc1cccc(C(=O)Nc2nnc(S(=O)(=O)N3CCCCCC3)s2)c1,-16.7%
15,COc1ccc(CCNC(=O)CSCc2ccc(Br)cc2)cc1OC,-0.53%
16,COc1ccc(OCCCON2C(=O)c3ccccc3C2=O)cc1,0.279%
17,COc1ccc(C2Nc3ccccc3C(=O)N2Cc2ccccc2)cc1Cn1nnc2ccccc21 (configuration not stated),-34.4% (active)
18,O=C(N/N=C/c1cccc(OC(=O)c2ccc([N+](=O)[O-])cc2)c1)c1cccnc1,0.693%
19,C=C1/C(=C\C=C2\CCCC3(C)C2CCC3C(C)/C=C/C(O)C2CC2)CC(O)CC1O (configuration not stated),-0.462%
20,CCOC(=O)C1=NO[C@@]2(C=C(Br)C(=O)[C@H]3O[C@H]32)C1,1.71%
21,COc1ccc2oc(=O)c(C(=O)NCc3ccccn3)cc2c1,-2.85%
22,CCOc1ccc(C(c2c(C)[nH][nH]c2=O)c2c(C)[nH][nH]c2=O)cc1OCC,-13.2%
23,O=c1c2cc(Br)ccc2nc(-c2cccc(Cl)c2)n1O,-2.84%
24,O=C1Nc2ccc([N+](=O)[O-])cc2C1=Nc1cccc(CO)c1,-33% (active)
25,CN(CCC(=O)Nc1cc(S(=O)(=O)N(C)C)ccc1Cl)CC(=O)Nc1ccc(F)cc1,0.642%
26,CCOC(=O)c1cc2occc2n1CC(=O)N1CCN(C(=O)c2ccco2)CC1,2.42%
27,C=CCn1c(CNC(=O)c2ccco2)nnc1SCC(=O)c1ccc(OC)cc1,1.42%
